The source of these data is PubChem BioAssay (NCATS).

Structures are written as SMILES. Inconclusive results are not listed. Active and inactive are the calls of the source. Calls follow the shape of the dose curve; as a rule, active = well fitted curve in the direction sought with a large enough effect; inconclusive = small, poorly fitted or top-dose-only effect, or another doubt; inactive = no such curve, though single readings can be large; an effect the other way counts as inactive or inconclusive.

A short description of assay [1]: Confirmatory screen GU Rhodamine qHTS for Zika virus inhibitors qHTS (AID 1347157). Also: potency is read from the fitted curve at half-maximal effect; nearly all actives have a fitted effect of over 70% in size. The note with it: purified enzyme assay, Rhodamine110 substrate fluorescence, 15 min; series mostly up to 114 µM. The procedure, abridged: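 A qHTS format was used, with compound concentrations ranging up to 114 microM. Each compound was preincubated with 25 nM NS2B-NS3 protease, and the substrate was then added at 1.5 microM. Curves were fitted with a 4-parameter Hill model.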

Assay [2] in a line: ZIKV-mCherry secondary qHTS for Zika virus inhibitors (AID 1347158). Also: top concentration of the series differs between compounds. Conditions: Vero cells, ZIKV-mCherry infection imaging, 48-72 h; series mostly up to 49.2 µM. An outline of the steps:
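Percent infection is the share of Hoechst-identified Vero nuclei with mCherry signal above 450 RFU (3 SD over negative controls). Cells were infected with recombinant ZIKV-mCherry at MOI 1 after compound addition and imaged 48–72 h later.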

The subject of assay [3] is Zika virus NS2B-NS3 protease (linked construct). In words: Primary screen NINDS Rhodamine qHTS for Zika virus inhibitors (AID 1347160). Also: nearly all actives have a fitted effect of over 55% in size. Also: potency is read from the fitted curve at half-maximal effect. The note with it: purified NS2B-NS3 protease, Rhodamine110 substrate fluorescence; series mostly up to 57.1 µM. An outline of the steps: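 Rhodamine110-peptide cleavage (1.5 µM substrate) by 25 nM linked NS2B-NS3 enzyme at pH 8.0 (Tris, Tween 20), after 15 min RT preincubation with compounds; 15-min fluorescence change normalized to controls and Hill-fitted.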

Assay [4] can be described thus: Confirmatory screen NINDS Rhodamine qHTS for Zika virus inhibitors (AID 1347161). Also: potency is read from the fitted curve at half-maximal effect; nearly all actives have a fitted effect of over 60% in size. The note with it: purified enzyme assay, Rhodamine110 substrate fluorescence, 15 min; series mostly up to 114 µM. An outline of the steps: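 Each compound, titrated, sat 15 min with 25 nM linked protease before 1.5 microM Rhodamine110 substrate went in. Fluorescence gain over the next 15 min, in pH 8.0 Tris with Tween 20, gave Hill-fitted curves.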

Assay [5] deals with Zika virus NS2B-NS3 protease (linked construct). In words: 384 well plate NINDS Rhodamine confirmatory qHTS for Zika virus inhibitors (AID 1347164).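 Also: fluorescence from protease cleavage of Ac-LKRR-rhodamine 110 substrate; nearly all actives have a fitted effect of over 65% in size.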 Also: potency is read from the fitted curve at half-maximal effect. The note with it: rhodamine-110 peptide substrate fluorescence; series mostly up to 100 µM. The procedure, abridged:
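Fluorescence read at ex 485 nm/em 538 nm, 25 min after adding 10 microM Ac-LKRR-Rd substrate at room temperature in the dark; signal normalized to no-enzyme and no-inhibitor controls. Enzyme final 5, 30 or 60 nM; compounds, ~15 min preincubation.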

The nature of assay [6]: Vero cells viability qHTS for Zika virus inhibitors (AID 1347167). Conditions: cytotoxicity counter-screen (Zika); series mostly up to 45.9 µM. The procedure, abridged: (§1)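 Luminescent ATP readout (CellTiter Glo) after 30 min at 37 degrees C gives viability; cells in DMEM + 4% FBS were treated 24 to 48 hours with compound, following overnight attachment.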
Assay [7] in a line: HepG2 cells viability qHTS for Zika virus inhibitors (AID 1347168). The note with it: Zika counter-screen; series mostly up to 45.9 µM. The procedure, abridged: as §1
In assay [8] the test system is Zika virus NS2B-NS3 protease (unlinked complex). In words: Primary screen GU Rhodamine qHTS for Zika virus inhibitors: Unlinked NS2B-NS3 protease assay (AID 1347159). Also: potency is read from the fitted curve at half-maximal effect; nearly all actives have a fitted effect of over 60% in size. The note with it: Recombinant ZIKV NS2B-NS3 protease, Rhodamine110 substrate fluorescence; series mostly up to 107 µM. An outline of the steps: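 Percent inhibition came from the 15-min rise in Rhodamine110 fluorescence (1.5 microM substrate, ~15% conversion), normalized to no-inhibitor and no-enzyme wells and Hill-fitted. Unlinked protease, 25 nM, pH 8.0 Tris buffer; compounds up to 114 microM, 15-min preincubation.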

As to `O=C(O)c1ccc(N2C(=O)/C(=C/c3ccc(-c4ccc([N+](=O)[O-])cc4)o3)C=C2c2ccccc2)cc1`, the values for the Potency in assay [1], in assay [3] and in assay [4] were 1560 nM (active), 1780 nM (active) and 1750 nM (active), respectively. In addition, the Potency entry in assay [2] and in assay [5] was “inactive” throughout. Moreover, the molecule was classed as inactive in assay [6] and in assay [7].

Regarding `CC(C)(C)Sc1c(CC(C)(C)C(=O)O)n(Cc2ccc(Cl)cc2)c2ccc(OCc3ccc4ccccc4n3)cc12`, the Potency was 3930 nM (active) in assay [1], 2820 nM (active) in assay [8], 4470 nM (active) in assay [3] and 3930 nM (active) in assay [4]. For the same molecule, the Potency result in assay [5] is “inactive”. Further, the call in assay [6] and in assay [7] was inactive.

As to `CCCCCc1ccc(/C=C/C(=O)Nc2cc(Cl)ccc2C(=O)O)cc1`, the Potency was 1750 nM (active) in assay [1], 2000 nM (active) in assay [3], 1750 nM (active) in assay [4] and 22400 nM (active) in assay [5]. Also, the result in assay [7] was inactive.

Turning to `CCCCCCCOc1cc2c(cc1/C(C)=C/c1ccc(C(=O)O)cc1)C(C)(C)CCS2(=O)=O`, the Potency in assay [1] was 1970 nM (active); in assay [8], 1780 nM (active); in assay [3] it was 2510 nM (active); in assay [4] it was 1970 nM (active). The molecule was called inactive in assay [6] and in assay [7].

Turning to `CC(O)(C(=O)O)C1CCC2(C)C1CCC1(C)C2CCC2C3(C)CCC(O)C(C)(COC4OC(CO)C(O)C(O)C4O)C3CCC21C` (centres undefined), the Potency is 13100 nM (active) in assay [1], 7940 nM (active) in assay [8], 13100 nM (active) in assay [4] and 12600 nM (active) in assay [5]. For the same molecule, the molecule was called inactive in assay [6] and in assay [7].

`COc1cc(C(=O)O)ccc1NC(=O)C1NC(CC(C)(C)C)C(C#N)(c2ccc(Cl)cc2F)C1c1cccc(Cl)c1F` (centres undefined): the figures for the Potency in assay [1], in assay [8] and in assay [4] were 4410 nM (active), 2510 nM (active) and 4940 nM (active), respectively. Further, in assay [3], the Potency entry was “inactive”.

With `COc1ccc2cc(-c3cc(-c4cc(Cl)cc(Cl)c4)nn3C(C)c3ccc(C(=O)NCCC(=O)O)cc3)ccc2c1` (centres undefined), the Potency in assay [1] is 5550 nM (active); in assay [8], 2240 nM (active); in assay [4], 4940 nM (active). Also, the Potency entry in assay [3] was “inactive”.
